Experimental data taken from PubChem BioAssay AID504861 (Broad Institute, 2011).
The campaign covered roughly 1,200 compounds. About 290 (24%) were called active. Roughly 3% stayed inconclusive and do not appear here. Only a sample is shown. Potency and affinity values are given separately. A number with no mark means an inactive call.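 How the source made its calls: active means compounds lowering cell viability signal with fitted half-maximal concentration at most ten times their highest tested concentration; inconclusive means flat fit with 30 to 70% signal loss, or poor fit; inactive means the rest.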

assay: cytotoxicity in HEK293T cells – cell-based, CellTiter-Glo luminescence, cherry-picks, cytotoxicity control for LMP1 NF-kB inhibitor project, dose response (AID 504861); conditions: HEK293T viability, CellTiter-Glo ATP luminescence, 48 h; series mostly up to 26 µM; activity change, negative = cytotoxicity: at the top concentration

Compound | activity change, negative = cytotoxicity
COc1ccc(C2=NN(C(=O)CSC3=NN4CCCC(=O)N=C4S3)C(c3cccc(OC)c3OC)C2)cc1 (stereo not drawn) | -3.83%
O=C(NC1=NCCS1)c1cc2ccccc2o1 | -0.619%
O=C(O)[C@@H]1[C@H]2C[C@H]3c4[nH]c5ccccc5c4CCN3C[C@@H]2CC[C@@H]1O | 10.1%
Cc1ccnc(NC(=O)c2ccc(OCC3CCCO3)cc2)c1 (stereo not drawn) | -4.98%
Cc1ccnc(NC(=O)c2ccc(C(=O)c3ccccc3)cc2)c1 | 21.4%
COc1ccc(C(c2c(C)n(C)n(-c3ccccc3)c2=O)c2c(C)n(C)n(-c3ccccc3)c2=O)c(OC)c1OC | 0.432%
CCCNC(=O)N1CCN(S(=O)(=O)c2ccc(C)c(C)c2)CC1 | 5.01%
O=C(CCC(=O)NNC(=O)Nc1cccc(Cl)c1)NCc1ccccc1 | -2.26%
Cc1cc(NCCCn2ccnc2)n2ncc(-c3ccccc3)c2n1 | 2.7%
O=C(Nc1cnc2ccccn2c1=O)c1ccc(Cl)cc1Cl | 5.04%
O=C1c2cccc3c(O)ccc(c23)C(=O)N1c1ccc(Cl)cc1 | 5.3%
CC(=O)c1ccc(-n2nnnc2SCC(=O)N2CCc3ccccc3C2)cc1 | -0.209%
COc1cc(N)c(Cl)cc1C(=O)NC1CCN(Cc2ccccc2)CC1 | -0.368%
CCOc1ccc(NC(=O)c2cnsn2)cc1 | 10.2%
COc1ccc(-n2c(C)c(C(C)=O)c3cc(O)ccc32)cc1 | 0.983%
Clc1ccc(-n2nnnc2Sc2ncnc3sccc23)cc1 | 10.2%
COc1cc2nc(NC(=O)c3ccco3)sc(=O)c2cc1OC | -2.86%
O=C(Nc1ccc(Cl)cc1)c1ccco1 | -7.91%
COc1cccc(/C=C2\SC(=S)N(CCC(=O)NCCc3ccc(O)cc3)C2=O)c1 | 8.59%
COc1ccc(NC(=O)Cn2nnc(C(=O)NCc3ccccc3)c2N)c(OC)c1 | 6.31%
CNC(=O)C1=NCCCc2cc(OC)c(OC)cc21 | -10.9%
CCc1ccc(/C=C2\SC(=S)N(CCCC(=O)Nc3ccccn3)C2=O)cc1 | 2.77%

Compound | activity change, negative = cytotoxicity
COc1ccc(OC)c2[nH]c(=O)c(CCNC(=O)c3ccc(S(=O)(=O)N(C)C)cc3)cc12 | 5.95%
O=C(NOCc1ccccc1)c1ccc(Cl)cc1Cl | 2.96%
CCOC(=O)c1nc(NCc2ccccc2F)c2ccccc2n1 | -0.295%
C/C(=N\NS(=O)(=O)c1ccc([N+](=O)[O-])cc1)c1cccs1 | 7.67%
CC1Cc2ccccc2N1c1ncnc(N)c1[N+](=O)[O-] (stereo not drawn) | -12.3%
O=C(/C=C/Nc1ccc(F)cc1Br)c1ccccc1 | -5.49%
COc1ccc(C(=O)Nc2nnc(SCC(=O)NC3CC3)s2)cc1 | 1.92%
O=C(COc1ccc2ccccc2c1)NCCNC(=O)COc1ccc2ccccc2c1 | -3.57%
Cc1ccc(C(=O)CSc2nnnn2C(C)C)c(C)c1 | 7%
O=C(Nc1nnc(-c2cccs2)o1)c1cccc(C(F)(F)F)c1 | 8.43%
COc1ccc(C(=O)Nc2cccc(C(=O)N/N=C/c3ccc(OC)cc3OC)c2)cc1 | 9.7%
COc1ccc(OCc2cccc(C(=O)Nn3cc([N+](=O)[O-])cn3)c2)cc1 | 9.18%
Cc1ccc(C(=O)N2CCN(c3ccc(NC(=O)CSc4ccc(Cl)cc4)cc3)CC2)cc1 | 6.23%
Cc1nnc(SCc2cnc(-c3ccc(C(C)C)cc3)s2)n1C | -3.15%
Cc1cc(NC(=O)CSc2ccnc(=O)[nH]2)no1 | 19.6%
O=C1OCCC1Sc1nnc(-c2ccc(Cl)cc2Cl)o1 (stereo not drawn) | 9.49%
O=c1[nH]c(Nc2nc3ccccc3o2)nc2c1CCCC2 | 2.83%
O=C(CC(c1ccc(F)cc1)c1ccco1)N1CCOCC1 (stereo not drawn) | 4.11%
O=C(Nc1ccc(CN2CCOCC2)cc1)c1cc2ccccn2n1 | -4.33%
Clc1ccc(-c2ccnc(Oc3ccc4ccccc4c3)n2)cc1 | 2.96%
CC(C)(C)c1cc(C(=O)NNC(=O)Nc2cccc(Cl)c2)n(Cc2ccccc2)n1 | 10.8%
